Most compounds without a hit are left out; they make up all but 11% or so of the library.
G9a block: qHTS Assay for Inhibitors of Histone Lysine Methyltransferase G9a; Histone-lysine N-methyltransferase EHMT2 (Homo sapiens), Q96KQ7; G9a H3K9 monomethylation, AlphaScreen, 2 h; Potency, µM (series often up to 102 µM), most hits filed as inhibitors; actives 8.8% (n = 350,000); AID 504332, 2011; also: nearly all actives have a fitted effect of over 75% in size
Target sequence (Q96KQ7 913-1193 limits assumed): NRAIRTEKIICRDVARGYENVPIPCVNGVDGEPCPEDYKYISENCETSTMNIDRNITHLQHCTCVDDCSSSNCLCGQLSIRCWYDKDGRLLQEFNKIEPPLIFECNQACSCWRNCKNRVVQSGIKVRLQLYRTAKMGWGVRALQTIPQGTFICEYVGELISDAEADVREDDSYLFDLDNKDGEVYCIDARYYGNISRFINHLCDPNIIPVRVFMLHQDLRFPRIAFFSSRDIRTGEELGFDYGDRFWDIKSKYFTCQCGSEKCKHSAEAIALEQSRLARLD
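Using a bead-based AlphaScreen, monomethylated H3K9 product from 2 h room-temperature reactions (G9a 20 nM, peptide 500 nM, SAM 20 uM) was detected with 0.5 ug/mL rabbit anti-H3K9me1 antibody.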
HP1b binding inh: HTS for Inhibitors of HP1-beta Chromodomain Interactions with Methylated Histone Tails | Chromobox protein homolog 1 (Homo sapiens), P83916 | AlphaScreen HP1-beta / biotin-H3K9me3 peptide binding | Potency, µM (titrated, usually from 114 µM), most hits filed as inhibitors | actives 0.56% (n = 390,000) | AID 540317, 2011; also: nearly all actives have a fitted effect of over 70% in size
Target sequence (P83916 whole entry, looked up): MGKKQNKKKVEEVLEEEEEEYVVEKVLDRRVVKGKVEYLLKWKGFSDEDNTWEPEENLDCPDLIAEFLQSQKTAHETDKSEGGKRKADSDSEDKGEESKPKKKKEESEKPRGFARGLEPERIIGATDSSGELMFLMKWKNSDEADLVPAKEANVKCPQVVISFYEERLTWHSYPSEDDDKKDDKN
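HP1-beta protein (50 nM final) preincubated 30 min at room temperature with biotinylated H3(1-18)K9me3 peptide (50 nM) in PBS pH 7.4, 0.01% Tween-20, then compound added for 30 min. AlphaScreen streptavidin donor/nickel chelate acceptor beads (10 ug/mL final), 30 min dark, luminescence read.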
BAZ2B block: qHTS Assay for Inhibitors of BAZ2B | Bromodomain adjacent to zinc finger domain protein 2B (Homo sapiens), Q9UIF8 | AlphaScreen BAZ2B-H3K14Ac peptide displacement | Potency, µM (top dose mostly 114 µM), usual class: inhibitors | actives 4.4% (n = 360,000); also: nearly all actives have a fitted effect of over 60% in size
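Compounds, titrated to a top concentration of 110 uM, were incubated 30 min at room temperature with preformed BAZ2B/acetyl-K14 H3 peptide complex (50 nM each). Proximity signal was measured by AlphaScreen after 20 min with beads.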
L3MBTL1 block: qHTS Assay for the Inhibitors of L3MBTL1; AlphaScreen L3MBTL1–H3K9me1 peptide binding; Lethal(3)malignant brain tumor-like protein 1 (Homo sapiens), Q9Y468; Potency, µM (highest dose often 57.1 µM), hits mostly inhibitors; AID 485360, 2010; actives 0.66% (n = 230,000); also: nearly all actives have a fitted effect of over 60% in size
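L3MBTL1 (50 nM) pre-complexed 30 min with biotinylated H3(1-15)K9me1 peptide (75 nM), then compounds added for 30 min at room temperature; AlphaScreen streptavidin donor/nickel chelate acceptor beads (10 ug/mL final) read after 30 min dark incubation.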
JMJD2A Tudor inh: qHTS Assay for Inhibitors of JMJD2A-Tudor Domain. Potency, µM (doses to about 114 µM), usual class: inhibitors. Lysine-specific demethylase 4A (Homo sapiens), O75164. actives 4.4% (n = 390,000). AlphaScreen JMJD2A-Tudor / H3K4me3 peptide binding; also: nearly all actives have a fitted effect of over 50% in size
Each line names hits and unclear results; the compound was inactive in the other large screens; ! = a repeat was not active. Calls follow the shape of the dose curve; as a rule, active = well fitted inhibition curve with a large enough effect; inconclusive = small, poorly fitted or top-dose-only effect; inactive = no such curve, though single readings can be large or run the other way.

O=C(O)c1ccccc1NS(=O)(=O)c1ccc(NNC(=S)Nc2ccc(OC(F)F)cc2)c([N+](=O)[O-])c1	G9a block 10µM, HP1b binding inh 10µM, BAZ2B block 7.9µM, JMJD2A Tudor inh 25µM (no result: L3MBTL1 block)
Cc1cccc(N2C(=O)/C(=C/c3cccnc3)SC2=S)c1	G9a block 15.8µM, BAZ2B block inconclusive, L3MBTL1 block inconclusive, JMJD2A Tudor inh inconclusive
COc1ccc(Cc2c3cc(OC)c(OC)cc3cc[n+]2C)cc1OC	HP1b binding inh inconclusive, JMJD2A Tudor inh 22.4µM (no result: L3MBTL1 block)
c1cncc(-c2csc(-c3cccnc3)n2)c1	none (no result: L3MBTL1 block)
COC(=O)c1ccc(NC(=O)C2CCCO2)cc1 (stereo not given)	none
CC(=O)c1ccc(N=Nc2c(C)[nH]n(-c3ccccc3)c2=O)cc1	G9a block 3.55µM, HP1b binding inh inconclusive, BAZ2B block 31.6µM, JMJD2A Tudor inh inconclusive
CCOC(=O)c1c(C)n(C)c2ccc(OC)c(NC(=O)CN3CCN(C(=O)c4ccco4)CC3)c12	G9a block 32µM
CCC(Oc1ccc(F)cc1)C(=O)Nc1nc(-c2ccc(F)cc2)ns1 (stereo not given)	none (no result: L3MBTL1 block)
Fc1ccc(OCCCCCCN2CCCC2)cc1	none
COc1cccc(S(=O)(=O)N2CCN(c3nc(-c4cccs4)nc4ccccc34)CC2)c1	none (no result: G9a block, BAZ2B block, L3MBTL1 block)
CCOc1ccc(N(CC(=O)NCC2CCCO2)S(=O)(=O)c2ccc(SC)cc2)cc1 (stereo not given)	G9a block inconclusive (no result: L3MBTL1 block)
C/C(=N\NC(=O)c1ccc(N(C)C)cc1)c1ccc(C)cc1C	G9a block inconclusive, BAZ2B block inconclusive
Cc1ccc(N2CCN(/N=C/c3sccc3C)CC2)cc1	none
CCC(C)(C)C1CCC(=NNC(=S)Nc2cccnc2)CC1 (stereo not given)	G9a block 7.9µM, BAZ2B block inconclusive, JMJD2A Tudor inh 45µM
CCOc1ccc(CNC(=O)Cn2nc(C)c3c(C)n(-c4ccc(C)cc4)nc3c2=O)cc1	JMJD2A Tudor inh 40µM! (no result: L3MBTL1 block)
O=C(NCCc1cscn1)C1CCC(=O)N(Cc2ccc(Cl)cc2)C1 (stereo not given)	G9a block 71µM (no result: L3MBTL1 block)
COc1ccc(NC(=O)/C(C#N)=C/c2ccc(OCc3cc(=O)n4nc(C)sc4n3)cc2)cc1	none (no result: L3MBTL1 block)
CCCCN(C)C(=O)Cn1c(SCC(=O)Nc2ccc(C)c(C)c2)nc2ccccc21	none (no result: L3MBTL1 block)
CC(=O)Nc1ccc(NC(=O)C2(c3cccs3)CCOCC2)cc1	JMJD2A Tudor inh 45µM (no result: L3MBTL1 block)
CC/C(C)=N/Nc1nc2c(c(=O)[nH]c(=O)n2C)n1CCc1ccccc1	G9a block 56µM
CCCn1c2ccccc2c2cnn(CC(=O)N3CCC(C)CC3)c(=O)c21	none (no result: L3MBTL1 block)
O=C1C2C3C=CC(C3)C2C(=O)N1c1ncn[nH]1 (stereo not given)	G9a block inconclusive, HP1b binding inh inconclusive, BAZ2B block inconclusive, JMJD2A Tudor inh 50.1µM
CCCN(CCC)c1cc(C)nc2nc(-c3ccc(Cl)cc3)nn12	none (no result: L3MBTL1 block)
COC(=O)CCC(=O)OC1(C)C(=O)C2=CN(C3CCCC3)C(c3ccc(OC)cc3)=CC2=C(Br)C1=O (stereo not given)	HP1b binding inh inconclusive, BAZ2B block 45µM, JMJD2A Tudor inh 56µM (no result: L3MBTL1 block)
COc1ccc(S(=O)(=O)N2CCN(Cc3cccc(OC)c3)CC2)cc1	none
CCOC(=O)C1CCCN(C(=O)/C=C/c2ccccc2[N+](=O)[O-])C1 (stereo not given)	JMJD2A Tudor inh inconclusive
Cc1cc(/C=C2/NC(=O)N(c3ccccc3)C2=O)c(C)n1-c1cccnc1	G9a block inconclusive, HP1b binding inh inconclusive, BAZ2B block inconclusive
COc1cc(/C=C2/C(=N)N3C(=NC2=O)SN=C3S(C)(=O)=O)ccc1OS(=O)(=O)c1ccccc1	G9a block 25µM, BAZ2B block 50µM (no result: HP1b binding inh, L3MBTL1 block, JMJD2A Tudor inh)
COc1cc(OC)c(CN2CCCN(C)CC2)cc1Br	HP1b binding inh inconclusive, BAZ2B block 79µM, JMJD2A Tudor inh 1.4µM (no result: G9a block)

Screening results as filed in PubChem.
